A selection: hits, their analogues and other compounds. The true share with any hit is near 3.9%.
CCHF vOTU inh: CCHFV vOTU protease inhibitors, primary screen, biochemical, Pep-AMC substrate, fluorescence; Crimean-Congo hemorrhagic fever virus L polyprotein viral ovarian tumor (vOTU) protease …; inhibition, % at 11.5 µM; hit rate 0.55% among 370,000; in the data active means inhibition above about 30%; further: 0% = vehicle wells with enzyme and 100% = no enzyme wells
Autofluor counter: flagged as autofluorescent in microsphere protease counterscreen; compound autofluorescence counterscreen, microsphere flow cytometry; stronger effect = higher value; fluorescence intensity (test concentration not listed); hit rate 3.1% among 360,000; in the data active means fluorescence intensity above about 16000; inconclusive means no clear call, values can overlap the other calls
3CLpro inhibitor: SARS-CoV 3CLpro protease inhibitors, primary screen, biochemical, quenched FRET; Replicase polyprotein 1ab (Severe acute respiratory syndrome coronavirus), P0C6X7; recombinant SARS-CoV 3CLpro, quenched FRET peptide cleavage; inhibition, % at 6 µM; hit rate 0.14% among 290,000; AID 1706, 2009; in the data active means inhibition above about 12%
Anthrax LF inh2: Bacillus anthracis LF protease inhibitors, primary screen, biochemical, multiplex microsphere, MLPCN library. Lethal factor (Bacillus anthracis), P15917. multiplex microsphere protease cleavage assay. inhibition, % at 10 µM. hit rate 0.12% among 360,000; further: plate controls were buffer without enzyme for full effect and enzyme alone for no effect
Target sequence (P15917 whole entry, looked up): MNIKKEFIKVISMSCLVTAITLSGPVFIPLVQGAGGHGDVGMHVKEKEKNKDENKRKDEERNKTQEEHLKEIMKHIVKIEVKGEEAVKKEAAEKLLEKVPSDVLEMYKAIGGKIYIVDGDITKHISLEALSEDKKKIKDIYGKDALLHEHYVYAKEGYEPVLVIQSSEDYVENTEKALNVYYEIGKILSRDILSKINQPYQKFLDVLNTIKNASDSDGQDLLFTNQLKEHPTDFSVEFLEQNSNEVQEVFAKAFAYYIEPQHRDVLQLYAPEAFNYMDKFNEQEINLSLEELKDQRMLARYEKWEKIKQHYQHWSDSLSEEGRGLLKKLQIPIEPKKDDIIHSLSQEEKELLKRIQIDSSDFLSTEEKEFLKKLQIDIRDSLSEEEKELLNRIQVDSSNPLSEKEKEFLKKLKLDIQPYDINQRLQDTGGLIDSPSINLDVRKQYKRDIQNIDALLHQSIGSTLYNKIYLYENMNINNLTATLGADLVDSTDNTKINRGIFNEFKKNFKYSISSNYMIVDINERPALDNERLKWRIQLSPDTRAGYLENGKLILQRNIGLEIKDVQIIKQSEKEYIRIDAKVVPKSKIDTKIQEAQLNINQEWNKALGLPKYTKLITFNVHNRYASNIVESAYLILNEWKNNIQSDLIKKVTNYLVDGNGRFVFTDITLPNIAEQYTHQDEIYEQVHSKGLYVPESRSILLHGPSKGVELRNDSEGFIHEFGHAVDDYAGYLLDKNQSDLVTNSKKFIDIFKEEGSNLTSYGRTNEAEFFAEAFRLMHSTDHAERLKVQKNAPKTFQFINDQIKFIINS
BoNT-A LC inh2: BoNT/A light chain protease inhibitors, primary screen, biochemical, flow cytometry, MLPCN library. Botulinum neurotoxin type A light chain protease (Clostridium botulinum A str. ATCC 3502). multiplex microsphere protease substrate cleavage. inhibition, % at 10 µM. hit rate 0.17% among 360,000; further: plate controls were buffer without enzyme for full effect and enzyme alone for no effect
BoNT-F LC inh: BoNT/F light chain protease inhibitors, primary screen, biochemical, flow cytometry, MLPCN library. hit rate 0.22% among 360,000. inhibition, % at 10 µM. AID 588497, 2011. Botulinum neurotoxin type F light chain protease (Clostridium botulinum). Multiplex microsphere protease cleavage assay; in the data active means inhibition above about 35%, passing the limit was not always enough; inconclusive means no clear call, values can overlap the other calls; further: plate controls were buffer without enzyme for full effect and enzyme alone for no effect
An asterisk follows results filed as active; ? = inconclusive; · = no result given. Unless noted, no stated cut-off is given here; in the data, active means inhibition above about 30%; inconclusive means no clear call, values can overlap the other calls; inactive means below that.

SMILES	CCHF vOTU inh	Autofluor counter	3CLpro inhibitor	Anthrax LF inh2	BoNT-A LC inh2	BoNT-F LC inh
O=C(Nc1ccon1)c1ccccc1Cl	9	8322	0	3	0	4
O=C(NCc1ccc(Cl)cc1Cl)c1ccccn1	1	24310*	2	0	-3	-3
COc1cc(-c2nnc(SCc3cc(=O)oc4cc(O)c(O)cc34)o2)cc(OC)c1OC	8	21137*	2	-6	8	6
Cc1ccccc1CNC(=O)Cc1cccs1	9	2431	4	-2	1	0
Cc1ccc(S(=O)(=O)NCC(=O)N2CCCC2)cc1	-7	16845*	1	2	?	-2
CCn1c(SCC(=O)c2ccc(O)c(O)c2)nnc1-c1ccc(C)cc1	13	2923	3	-2	0	-1
Cc1ccc(C(=O)CSc2n[nH]c(-c3ccco3)n2)cc1C	3	17185*	0	-2	-2	-3
COc1ccc(NC(=O)CSc2nnc(-c3ccccc3C)n2N)cc1OC	1	22260*	-3	-1	?	-1
Cc1ccc(-c2nc3cc(NS(=O)(=O)c4ccc(C)cc4)ccc3o2)cc1	10	20631*	-3	-8	7	5
Cc1ccc(-n2c(Cc3ccccc3)n[nH]c2=S)cc1	2	22337*	0	0	2	4
O=c1c2c([N+](=O)[O-])cc([N+](=O)[O-])cc2sn1Cc1ccccc1	2	3488	0	-10	50*	56*
CC(=O)Nc1cccc(NC(=O)CSc2nc(C)c(C)c(C)c2C#N)c1	-3	21241*	-2	0	?	5
N#CCC[C@@H]1CC[C@]2(CCCN(C(=O)c3cccnc3)C2)O1	1	·	·	·	·	·
Cc1nnc(SCc2cc([N+](=O)[O-])cc3c2OCOC3)[nH]c1=O	-2	5339	-2	0	1	0
Cc1ccc(S(=O)(=O)N2CCN(C(=O)c3cc(C4CC4)nn3-c3ccccc3)CC2)cc1	-3	3095	·	2	0	-10
CCOC(=O)c1nn(-c2ccc(C)cc2)c(=O)cc1OCC(=O)Nc1cccc(C)c1	-3	4308	·	0	10	43*
CC1CCCCC1NC(=O)Cn1cnc2sccc2c1=O (stereo not given)	22	?	·	-1	3	-7
COc1cccc(-c2cnc(C(O)c3c(C)cccc3C)[nH]2)c1 (stereo not given)	6	4622	·	-1	-1	-1
Cc1cc2cc(CNC(=S)Nc3ccc(OC(F)(F)F)cc3)ccc2n1C	6	1752	-1	-82	60*	-106
N#Cc1cc(Sc2ccccn2)c(Sc2ccccn2)cc1C#N	-5	17696*	0	2	-3	-4
Cc1cc(CNCc2c(C(=O)N3CCCCCCC3)nc3ccc(Cl)cn23)nn1C	9	4504	5	0	0	-3
CC1=C(C(=O)OCC2CCCO2)C(c2ccccc2)C2=C(CCCC2=O)N1 (stereo not given)	-18	4901	5	2	0	0
Nc1cc(N2CCCCC2)c(Cl)cc1[N+](=O)[O-]	4	21335*	1	-12	?	6
CCOC(=O)c1cc(CC)sc1NC(=O)c1ccc(N2CCOCC2)c([N+](=O)[O-])c1	·	19127*	2	0	3	3
CCOC(=O)CSc1nc2cc(C(=O)N3CCCC3)ccc2c(=O)n1Cc1ccccc1	-6	4169	1	2	0	0
SMILES	CCHF vOTU inh	Autofluor counter	3CLpro inhibitor	Anthrax LF inh2	BoNT-A LC inh2	BoNT-F LC inh
CC(C)NC(=O)Cn1nc(C(F)(F)F)c2c1CCC2	7	?	3	2	0	3
COc1ccc2c(=O)c3c(=O)n(Cc4ccco4)c(-c4ccccc4)nc3oc2c1	0	10518	-4	2	0	-1
CN(C)CCCN1C(=O)c2oc3ccccc3c(=O)c2C1c1cccs1 (stereo not given)	0	18317*	-3	-9	8	7
C=CCN=C1NC(c2cccc(Cl)c2)C(C(=O)OC)=C(C)N1Cc1ccc(C(F)(F)F)cc1 (stereo not given)	12	·	·	·	·	·
CSCCC(N=Cc1c(O)n(-c2ccc(F)cc2)c(=O)[nH]c1=O)C(=O)OC(C)(C)C (stereo not given)	2	4352	3	3	1	-2
CCn1c(SCC(=O)NCc2cccs2)nnc1-c1cccs1	-4	23563*	-1	-1	-2	0
CCOc1ccc(N2C(=O)c3cccnc3C2=O)cc1	0	19193*	-2	-3	3	3
Cc1cccc(NC(=O)C2CCCN(C(=O)NC3CCCCC3)C2)c1C (stereo not given)	8	22986*	1	-1	0	-1
COCCCN(C(C)=O)c1nc(-c2ccc(OC)cc2)cs1	0	21678*	-4	-1	3	3
Cc1ccc(OC(=O)c2ccc(N3CCOCC3)c([N+](=O)[O-])c2)cc1	12	19491*	-2	-5	3	3
Cc1nn(Cc2ccc(Cl)c(Cl)c2)c(C)c1NC(=O)c1cc(-c2ccc3c(c2)OCO3)on1	-8	19313*	-2	-19	?	9
COc1ccc(Cl)cc1NC(=O)CCc1ccccc1	0	3100	2	-2	-1	-11
CCN(CC(=O)Nc1c(F)cccc1F)C(=O)c1ccc(NC(=O)CC2SC(N3CCCC3)=NC2=O)cc1 (stereo not given)	-7	6319	·	1	-2	-3
Cc1noc(C)c1CSc1ccc2ccccc2n1	8	20444*	-4	-1	-2	-2
COc1ccc(NC(=O)C2CCN(S(=O)(=O)c3ccc(C)cc3)CC2)cc1OC	-1	25551*	-1	0	-4	-7
N#Cc1c(NC(=O)CSc2ncn[nH]2)sc2c1CCCC2	5	3804	-5	-3	1	-8
Cc1ccccc1NC(=O)CC(C)S(=O)(=O)c1ccc2c(c1)NC(=O)CO2 (stereo not given)	0	4225	1	1	0	1
C=CC[C@H](CC(=O)N(CCO)Cc1ccccc1)C(=O)N[C@H](COC(=O)[C@H](CC=C)CC(=O)OC(C)(C)C)Cc1c[nH]c2ccccc12	24	3460	·	-6	-1	1
Cc1cccc(C)c1NC(=O)[C@@H]1CC(=O)O[C@@H]1c1ccccc1	-8	·	·	·	·	·
COc1ccc(C2C(C(=O)c3sc(C)nc3C)=C(O)C(=O)N2CCCn2ccnc2)cc1 (stereo not given)	4	3948	·	1	1	2
Cc1c(C(=O)NC(c2ccccn2)C(F)(F)F)oc2c(F)cccc12 (stereo not given)	13	4951	2	1	2	10
O=C(CCC1CCCCC1)NNC(=O)c1cnccn1	-9	9736	3	-3	-2	-9
CCc1ccc(CCC(=O)Nc2nccs2)o1	2	21884*	4	2	1	4
O=C1c2cccnc2-c2ncccc21	-1	3585	-1	-3	0	2
